According to PubChem BioAssay:
Activity calls are given as the source filed them. The rule behind the calls is not given here.

experiment: P. aeruginosa biofilm formation inhibitors, primary screen, PAO1 strain, BacTiter-Glo luminescence, LB-PBS (AID 1144); settings: 12 h, higher = more signal

z-score, inactive:
CCOC(=O)[C@H](Cc1ccccc1)NC(=O)CCC1CC(OC(=O)NCc2cccc3ccccc23)CC2(CCCC(COC(=O)NCCC(C)C)O2)O1 (some centres undefined) -0.863
CC(C)CON=C1[C@H]2CCn3c(=O)n(Cc4cc5c(cc4Cl)OCO5)c(=O)n3[C@H]2[C@H](O)[C@@H]2O[C@H]12 0.376
CC(CCC(=O)OC[C@H]1O[C@H](C#Cc2ccccc2)C=C[C@@H]1Oc1ccc(C)cc1)=NO[C@H](C)c1cn([C@H](CO)Cc2ccccc2)nn1 0.195
COc1ccc(COC(=O)NN=C2C[C@@H](O)[C@@H](O)[C@@H]3[C@@H]4C(=O)N(c5ccc(F)cc5F)C(=O)[C@@H]4CC[C@H]23)cc1 -0.597
C#CCCCON=C1[C@H]2CCn3c(=O)n(C)c(=O)n3[C@H]2[C@H](O)[C@@H]2O[C@H]12 0.806
CC(C)=CCCC(C)=CCON=C1C[C@@H](O)[C@@H](O)[C@@H]2[C@@H]3C(=O)N(C(C)(C)C)C(=O)[C@@H]3CC[C@@H]12 -0.408
CCN1C(=O)[C@H]2[C@H]3[C@H](O)[C@H](O)CC(=O)[C@@H]3CC[C@H]2C1=O -0.402
O=C1CCCC=C1C(O)CCOC(c1ccccc1)(c1ccccc1)c1ccccc1 (centres undefined) 1.33
COC(=O)CC=C[C@@H](C)[C@@H](C=NOC[C@H]1O[C@H](c2ccccc2)C=C[C@@H]1Oc1ccc(OC)cc1)NS(=O)(=O)c1ccc(C)cc1 -0.00695
CC(CCN1CCCc2nc(C)c(C)cc21)=NO[C@@H](C)c1cc(-c2c(C)cc(C)cc2C)no1 -0.501
CO[C@H](C1CCCCC1)[C@H](C)C=CCC(=O)OCCCc1ccccc1 -0.294
CC(C)=CCCC(C)=CCON=C1C[C@@H](O)[C@@H](O)[C@@H]2[C@@H]3C(=O)N(C[C@@H]4CCCO4)C(=O)[C@@H]3CC[C@H]12 0.175
O=C1OCCC=C1C(O)CCc1ccccc1 (centres undefined) 1.15
COCOc1ccc(Br)cc1C(=O)[C@@H]1O[C@H]1c1cccc(OC)c1 0.64
CC(C)=CCCC(C)=CCON=C1C[C@@H](O)[C@@H](O)[C@@H]2[C@@H]3C(=O)N(Cc4ccccc4)C(=O)[C@@H]3CC[C@H]12 -0.302
COC(=O)[C@@H]1CC[C@H](C)[C@@H](c2ccc(C)cc2)N1C(=O)c1ccc(C=NOCC[C@@H]2C=C[C@H](OC(C)=O)[C@@H](COC(C)=O)O2)cc1 0.637
CON=C1[C@H]2CCn3c(=O)n(-c4ccccc4)c(=O)n3[C@H]2[C@H](O)[C@@H]2O[C@H]12 -0.633
CO[C@@H]1C=CCC(=O)N[C@@H](C)C(=O)OC[C@@H](OC)[C@H](C)CCCC(=O)OC[C@H]1C -0.499
O=C1C[C@@H](O)[C@@H](O)[C@@H]2[C@@H]3C(=O)N(C[C@@H]4CCCO4)C(=O)[C@@H]3CC[C@@H]12 -0.213
CON=C[C@@H](C)[C@H](OCc1ccccc1)C(C)C -1.54
COC(=O)CC=C[C@@H](C)[C@@H]1C=C[C@H](O)[C@@H](CO)O1 -0.159
Cc1ccc(S(=O)(=O)n2c3ccccc3c3nnc(C(=O)c4ccccc4)nc32)cc1 -0.673
CC(C)CON=C1C[C@@H](O)[C@@H](O)[C@@H]2[C@@H]3C(=O)N(c4ccc(F)cc4F)C(=O)[C@@H]3CC[C@H]12 -0.359
CC(CCN1CCc2nc(-c3ccccc3)c(-c3ccccc3)cc2C1)=NOC[C@@H](O)COCc1ccco1 -0.255
COc1cccc([C@H]2Oc3ccc(OC)cc3C(=NOC[C@@H](O)COCc3ccco3)[C@@H]2O)c1 0.357
CC(CCN1CCCCc2nc(C)c(C)cc21)=NOC[C@@H](C)[C@H](OCc1ccccc1)C(C)C -0.4
O=C(NN=C1C[C@@H](O)[C@@H](O)[C@@H]2[C@@H]3C(=O)N(C[C@@H]4CCCO4)C(=O)[C@@H]3CC[C@H]12)OCc1ccccc1 0.458
COC(=O)[C@H]1[C@@H](O)[C@@]2(O)c3ccccc3O[C@@]2(c2ccccc2)[C@@H]1c1ccccc1 0.576
CC(C)(C)N1C(=O)[C@H]2[C@H]3[C@H](O)[C@H](O)CC(=NO[C@@H]4O[C@H](CO)[C@@H](O)[C@H](O)[C@H]4O)[C@H]3CC[C@H]2C1=O 0.745
